Most compounds without a hit are left out; they make up all but 0.73% or so of the library.
BioA inh: blocks M. tuberculosis BioA enzyme activity; inhibition, % at 9.99 µM; AID 602481; purified M. tuberculosis BioA enzyme, plate reader; 360,000 compounds, 0.096% hits; in the data active = inhibition above about 40%
Y pestis TopoI: blocks Yersinia pestis topoisomerase I activity; Y. pestis Topo-I cleavage product accumulation, plate reader; AID 504884; 360,000 compounds, 0.064% hits; activity, % at 10 µM; in the data active = activity above about 50%, passing the limit was not always enough
DUSP3 inh: inhibitors of human VHR1 phosphatase (DUSP3); AID 1654; P51452; recombinant VHR phosphatase, pNPP absorbance; inhibition, % at 13.3 µM; 290,000 compounds, 0.52% hits; in the data active = inhibition above about 50%
TcdB GH inh: blocks C. difficile toxin B glycohydrolase activity. P18177. TcdB glycohydrolase enzymatic assay, plate reader. inhibition, % at 9.99 µM. 350,000 compounds, 0.24% hits. AID 652162; in the data active = inhibition above about 10%
Vc quorum ag-1: induces V. cholerae light production without autoinducers; V. cholerae BH1578 lux reporter, luminescence, 6 h; activation, % at 18.7 µM; 350,000 compounds, 0.16% hits; AID 588436; in the data active = activation mostly above about 9.7%, no sharp cut-off
Vc quorum ag-2: quorum light induction in BH1578 reporter strain. shares compounds with Vc quorum ag-1. V. cholerae BH1578 lux reporter, luminescence, 6 h. activation, % at 50 µM. 620 tested, under 10 active. AID 602243; call rule not given here
The depositor's hits bear a star; i = inactive; nt = not tested or not shown.

SMILES | BioA inh | Y pestis TopoI | DUSP3 inh | TcdB GH inh | Vc quorum ag-1 | Vc quorum ag-2
CC(C)CC#Cc1cnc2c(c1)C(=O)N([C@H](C)CO)C[C@@H](C)[C@@H](CN(C)Cc1ccccc1C(=O)O)O2 | 4.9 | nt | nt | 1.8 | nt | nt
Clc1ncnc2scc(-c3ccccc3)c12 | 1.8 | 6.3 | 17.1 | nt | 12.5 | 0.1
Cc1ccc(NC(=O)CN2CCC(C(=O)c3ccc(F)cc3)CC2)cc1 | nt | 5.9 | 7.5 | nt | 3.8 | nt
NCC[C@@H]1CC[C@H](NC(=O)C2CC2)[C@@H](CO)O1 | nt | nt | nt | 0.6 | nt | nt
COc1ccc(CNC(=O)Cn2nc(C)n3cccc3c2=O)cc1 | 0.1 | 2.0 | 2.8 | 0.6 | -0.2 | nt
COc1cc2c(cc1OC)C(c1ccc(C)cc1)NC(=O)C2 (stereo not drawn) | 0.0 | 2.9 | -10.7 | -4.5 | 99.6* | 0.7
CCCCNC(=O)c1ccccc1NC(=O)CCSc1ccccc1 | nt | 7.1 | -11.5 | nt | 12.5 | 0.4
Cc1ccc(C)c(NC(=O)CN(C)C(=O)CCN2C(=O)c3ccccc3C2=O)c1 | -0.4 | -2.7 | 28.2 | nt | 25.0* | 0.1
CCCCc1cc2c(cc1NC(=O)CN1CCCCC1)OCCO2 | -1.3 | 19.1 | 6.1 | -0.1 | 14.3 | 0.2
CCOC(=O)c1c(NC(=O)c2cccs2)sc(C)c1CC | -0.7 | 9.7 | 13.6 | nt | 114.3* | 1.3
COc1cc(/C=C/C(=O)OCC(=O)NC(=O)NC(C)C)ccc1OCC#N | 1.8 | 1.4 | -1.5 | nt | i | nt
COCCN(C(=O)C1CCC1)c1nnc(-c2cccnc2)s1 | -2.7 | 6.7 | -17.6 | nt | 14.3 | 0.1
O=C(C[C@@H]1CC[C@@H]2[C@H](COC[C@H](O)CN2Cc2cccc(-c3ccncc3)c2)O1)N1CCN(c2ccccc2)CC1 | 0.9 | nt | nt | 0.2 | nt | nt
CC(C)(C)Cc1nc(-c2ccccn2)no1 | -1.8 | -4.5 | -0.2 | nt | 14.3 | 0.3
Cc1ccccc1-n1nnnc1-c1ccccc1 | -1.4 | -4.7 | 11.9 | nt | 26.8 | 0.1
Cc1cc(Oc2ccc(C#N)cc2)nc(N2CCOCC2)n1 | -0.9 | 5.5 | -15.7 | nt | 25.0* | -0.1
CN1c2ccc(Br)cc2[C@H]2[C@H](CCN2C(=O)c2cccc(F)c2)[C@@H]1CO | 9.6 | nt | nt | nt | nt | nt
S=c1[nH]nc(-c2ccc3ccccc3n2)n1-c1ccccc1 | 0.1 | -2.1 | 17.6 | -0.2 | -0.4 | nt
CC(=O)Nc1ccc(S(=O)(=O)NCCC(=O)OCC(=O)c2cc(C)ccc2C)cc1 | 1.5 | 9.1 | nt | 0.1 | 14.3 | 0.0
Cc1ccc(S(=O)(=O)N(C)C[C@@H]2Oc3ccc(NS(=O)(=O)c4cccs4)cc3C(=O)N([C@H](C)CO)C[C@@H]2C)cc1 | 0.1 | nt | nt | nt | nt | nt
Cc1cc(C(F)(F)F)c2c(N)c(C(=O)NC3CC3)sc2n1 | -3.9 | -9.5 | 10.5 | 1.0 | 12.5 | 1.0
CC(C)Oc1ccc(OCCCN2CCCCCC2)cc1 | -0.9 | 2.3 | 18.8 | nt | 14.3 | 0.0
Cc1ccc(Oc2ccc(Cl)cc2NC(=O)c2cnccn2)cc1 | -3.5 | -14.8 | 0.3 | nt | 16.7* | 0.1
COc1cc(/C=N/Nc2nc(N3CCCC3)nc(N3CCCC3)n2)ccc1O | -2.3 | 2.5 | 17.1 | nt | 0.2 | nt
O=C(c1cc2cc(Cl)ccc2oc1=O)N1CCCC1 | -1.9 | -0.8 | -18.1 | nt | 6.6 | -0.2
SMILES | BioA inh | Y pestis TopoI | DUSP3 inh | TcdB GH inh | Vc quorum ag-1 | Vc quorum ag-2
CCOc1ccccc1C1CC(=O)NC(SCC(=O)Nc2nccs2)=C1C#N (stereo not drawn) | -0.1 | 2.9 | 4.7 | nt | i | nt
C[C@H]1CN([C@@H](C)CO)C(=O)c2cccc(NC(=O)C3CCCCC3)c2O[C@@H]1CN(C)C(=O)NC1CCCCC1 | -3.2 | nt | nt | 0.4 | nt | nt
COc1ccccc1/C=C/CN1CCCC(CO)(CCc2ccccc2)C1 (stereo not drawn) | 0.5 | 17.0 | 17.9 | 1.7 | 1.4 | nt
COC(=O)c1c(-c2ccc(Br)cc2)noc1N | -0.7 | 4.6 | 28.5 | nt | 16.7* | 10.4
O=C(CCNC(=O)c1ccc(Cl)cc1)NCC(c1ccco1)N1CCCCC1 (stereo not drawn) | -1.3 | 15.0 | nt | 1.7 | 14.3 | 0.1
CCN(CC(=O)Nc1ccccc1C(F)(F)F)C(=O)CN1C(=O)NC(C)(c2ccc3ccccc3c2)C1=O (stereo not drawn) | -0.9 | 15.6 | nt | 2.9 | 21.4* | 0.0
Cc1cc(NCCCn2ccnc2)n2nc(-c3ccc(Cl)cc3)cc2n1 | nt | 11.1 | 2.0 | 3.4 | -0.5 | nt
O=C(Nc1ccc2oc(=O)ccc2c1)c1ccc(-c2cccc(Cl)c2)o1 | nt | -7.8 | 26.3 | -0.5 | 2.1 | nt
COC(=O)c1cc(C(=O)OCC(=O)c2ccc3c(c2)NC(=O)CO3)cc([N+](=O)[O-])c1 | -3.2 | -4.3 | nt | 1.6 | 14.3 | 9.6
Cc1ccc2oc(=O)c3cc(C(=O)NCCN4CCc5ccccc5C4)sc3c2c1 | -0.6 | 13.3 | -7.3 | -0.2 | -0.1 | nt
Cc1nc2ccc(C(=O)OCC(=O)N(C)c3ccccc3)cc2nc1C | -0.4 | 0.1 | nt | 0.1 | 14.3 | 0.0
Cc1noc(C)c1S(=O)(=O)N1CCCC(C(=O)NCCC2=CCCCC2)C1 (stereo not drawn) | -0.2 | 0.7 | 14.3 | nt | 20.0* | 1.5
COc1cc(NC(=O)Cc2cccs2)ccc1-n1cnnn1 | nt | -4.9 | -13.2 | nt | 19.9 | 5.1
CN(CC(=O)Nc1ccccc1Cl)C(=O)c1cccc(-n2cccc2)c1 | -0.3 | -0.9 | nt | 0.2 | 14.3 | 0.0
COC(=O)c1cc(S(=O)(=O)N2CCOCC2)c(Cl)cc1N1CCOCC1 | -0.2 | 1.2 | 6.2 | nt | nt | nt
O=C(Oc1ccc2ccc(OC(=O)N3CCOCC3)cc2c1)N1CCOCC1 | -1.7 | 2.7 | -1.4 | nt | 16.7* | 11.2
O=C(OCC(=O)N1CCCc2ccccc21)c1ccc(S(=O)(=O)C(F)F)cc1 | nt | 15.2 | nt | -4.1 | -0.7 | nt
Cc1ccccc1-n1ccnc1SCC(=O)NCC1CCCO1 (stereo not drawn) | 0.3 | -1.5 | 3.6 | -0.4 | 15.4* | 0.4
Cc1ccc(OCCCC(=O)N(C)CC(=O)Nc2ccccc2Cl)cc1 | 0.1 | 31.9 | nt | 1.2 | 12.5 | 0.0
CCC(C)n1cnc2c(=O)oc3ccccc3c21 (stereo not drawn) | 1.6 | -6.4 | 16.6 | 2.2 | 114.0* | 20.9
COc1ccc(CNC(=O)CSc2nc3c(oc4ccccc43)c(=O)n2CC2CCCO2)cc1 (stereo not drawn) | -3.2 | -1.8 | nt | 1.1 | 14.3 | 0.0
CCN1CCCC1CNC(=O)c1cc(OC)c(OC)c(OC)c1 (stereo not drawn) | -2.4 | 5.0 | 24.0 | nt | 3.2 | 0.8
